Data on 97 compounds can be found in PubChem BioAssay AID1626 (SRMLSC, 2009).

Each structure is given as a SMILES string. Values joined by “and” are separate entries in the source; they are usually repeats but may differ in a detail not shown here. Identical values can stand only once. Screen size: about 220,000 compounds; about 2,000 (0.91%) were called active. Inconclusive results (about 2%) are left out. No stated cut-off is given here; in the data, inconclusive means inhibition above about 80% without an active follow-up result; inactive means below that; test concentration not stated here. Only a sample is shown. Potency and affinity values are given separately.

A short description of the experiment: M. tuberculosis H37Rv growth inhibitors, H37Rv strain (AID 1626).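 Further: bacteria incubated seven days before Alamar blue readout; 0% = bacteria only wells and 100% = bacteria with antibiotic wells.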 The following applies: hits give high values, concentration not given here.
As a reminder, the inhibition is the relative decrease from the control value, in per cent. As to `COc1ccccc1C(=O)Nc1nnc(-c2ccc(F)cc2)o1`, the inhibition was 9.06% (inactive). Consider `COc1cccc(-c2nnc(NC(C)=O)o2)c1`, for which the inhibition was 7.53% (inactive).

Regarding `COc1ccccc1C(=O)NNC(=O)c1ccc(Cl)cc1`, the inhibition was 0.09% (inactive). On to `O=C(Nc1nnc(-c2ccncc2)o1)c1ccccc1F`, for which the inhibition was 1.42% (inactive). The result for `O=C(Nc1nnc(-c2ccc(Cl)cc2)o1)Nc1ccccc1Cl` reads -6.02% (inactive); that for `COc1cccc(-c2nnc(NC(=O)C(C)C)o2)c1`, 59.4% (inactive).

Consider `Cc1ccc(-c2csc3nc(-c4ccncc4)[nH]c(=O)c23)cc1`, for which the inhibition is 3.27% (inactive). As for `Cc1cccc(N2CCN(C(=O)Cn3cccc3)CC2)c1C`, the inhibition is 3.88% (inactive). In the case of `Cc1ccc(/C=N/N2CCN(Cc3ccccc3)CC2)s1`, the inhibition was -23% (inactive). In the case of `COc1ccc(C2=NOC(C)(c3nnc(-c4ccc(F)cc4)o3)C2)cc1` (configuration not stated) it was -6.66% (inactive); in that of `N#CCC(=O)Nc1ncc(Cc2ccccc2Cl)s1`, 5.63% (inactive); in that of `CNc1ncc(Cc2ccccc2)s1`, 14.7% (inactive).

In the case of `Cc1ccc(CC2C(=O)N(c3ncccn3)C(=O)C2C)cc1` (configuration not stated), the inhibition is -0.53% (inactive). The result for `Cc1cccc(Cc2cnc(NC(=O)c3ccc(C)o3)s2)c1` reads 21.9% (inactive).

With `Cc1cccc(CC2CC(=O)N(c3ncccn3)C2=O)c1` (configuration not stated), the inhibition is -7.53% (inactive). In the case of `Cc1ccc(Cc2cnc(N3C(=N)SC(c4ccccc4)C3=O)s2)cc1` (configuration not stated) it was 1.22% (inactive). In the case of `Cc1ccc(CC2CC(=O)N(c3ncccn3)C2=O)cc1` (configuration not stated) it was -1.69% (inactive). The result for `O=C(CSc1nnnn1-c1ccccc1)Nc1ncc(Cc2ccccc2Cl)s1` reads 0.66% (inactive); that for `CCCn1c(=S)[nH]c2cc(C(=O)N3CCc4ccccc4C3)ccc2c1=O`, -2.54% (inactive). Consider `CC(C)(C)OC(=O)N1CC(O)CC1C(=O)OCC(=O)c1ccccc1` (configuration not stated), for which the inhibition was -11.3% (inactive). The result for `CC(O)CNC(=O)Cc1cc(=O)[nH]c(=O)[nH]1` (configuration not stated) reads -2.41% (inactive).

Take `Cc1ccc2cc(CCNC(=O)C(C)(C)C)c(=O)[nH]c2c1`: the inhibition is 4.44% (inactive). The result for `Cc1nn(C)cc1CN1CCC(CO)(CCOc2ccccc2)CC1` reads -0.32% (inactive); that for `Cc1ccc(CNC(=O)C2CNc3cc(C)ccc3O2)cc1` (configuration not stated), 11.1% (inactive).

With `CC(C)CN(CCCNC(=O)CN1C(=O)COc2ccc(S(=O)(=O)N3CCCC3)cc21)CC(C)C`, the inhibition was -2.35% (inactive).

In the case of `CNC(=O)/C(C#N)=C\c1ccc(CNS(=O)(=O)c2ccccc2)o1`, the inhibition was -2.69% (inactive).

As for `CSc1nc(C)c2c(n1)N(c1ccc(F)cc1)CC2`, the inhibition is 5.51% (inactive). For `COc1ccc(N2CCc3c(C)nc(SC)nc32)cc1`, the inhibition is 11% (inactive). In the case of `CC(C)(C)OC(=O)NCCc1nnc(SCc2cccc(Cl)c2)o1` it was 13.5% (inactive); in that of `Cc1nc2nc(N)nn2c(C)c1C/C=C/c1ccccc1`, -9.36% (inactive). On to `Cc1nc2nc[nH]n2c(=O)c1C/C=C/c1ccccc1`, for which the inhibition is -3.13% (inactive).

On to `Cc1ccnc(NC(=O)CCC(=O)N(CC(=O)NCc2ccccc2)Cc2cccs2)c1`, for which the inhibition is 6.51% (inactive). The result for `Cc1cc2nccc(-c3ccncc3)n2n1` reads 2.36% (inactive); that for `N#CCC1c2ccccc2CCN1C(=O)Nc1ccc(Cl)cc1` (configuration not stated), -4.15% (inactive). The result for `N#CCC1c2ccccc2CCN1C(=O)Nc1cccc(C(F)(F)F)c1` (configuration not stated) reads -1.17% (inactive); that for `C=CCN=C1SCC(=O)N1S(=O)(=O)c1ccccc1`, 6.81% (inactive); that for `Cc1ccn2c(CNC(C)CCn3cccn3)c(C(=O)N3CCCCCC3)nc2c1` (configuration not stated), -0.19% (inactive). The result for `Cc1nc(N2CCOCC2)c2oc3ccccc3c2n1` reads -2.79% (inactive). Consider `Cc1nc(N2CCC(C)CC2)c2oc3ccccc3c2n1`, for which the inhibition is 10% (inactive). `Cc1nc(N2CCN(Cc3nc4ccccc4[nH]3)CC2)c2oc3ccccc3c2n1`: the inhibition was -2.88% (inactive).

`COc1ccccc1N1CCN(c2ncnc3c2oc2ccccc23)CC1`: the inhibition was -5.65% (inactive). In the case of `CN(CC(=O)Nc1ccccn1)S(=O)(=O)c1ccc(Cl)cc1` it was -2.26% (inactive); in that of `CN(C)/C=C1\N=C(c2ccccc2)OC1=O`, 8.41% (inactive); in that of `CC(=O)Oc1ccc2c(=O)c(Oc3ccccc3)c(C)oc2c1OC(C)=O`, -17.4% (inactive). In the case of `COc1ccc(-c2[nH]ncc2CNC(C)Cc2cccc(C)n2)cc1F` (configuration not stated) it was 0.91% (inactive); in that of `Cc1ccc(CCN2CC(C(=O)NCCCN(C)Cc3ccccc3)CC2=O)cc1` (configuration not stated), 2.65% (inactive); in that of `COc1ccc(CNC(=O)[C@@H]2CC=C[C@@H]3CCN(Cc4ccc(Cl)c(Cl)c4)C(=O)[C@@H]32)cc1`, 6.56% (inactive).

For `CCOc1ccc(CCN2C(=O)C(=O)N([C@H](CCCN(C)Cc3ccccc3)CNCc3ccccc3)C[C@@H]2C(C)C)cc1`, the inhibition was -12.7% (inactive). The result for `O=C1NC[C@H](c2ccccc2)N(CCc2cccc(F)c2)C1=O` reads -4.05% (inactive); that for `Cc1cc(C)nc(NS(=O)(=O)c2ccc(NC(=O)c3ccco3)cc2)n1`, 3.55% (inactive); that for `O=C(Nc1ccc(Cl)cc1)OCc1cn(-c2ccc(Cl)cc2)nn1`, -0.6% (inactive).

Consider `O=C(CCN1CCCCC1)N/N=C/c1c[nH]c2ccccc12`, for which the inhibition is -4.97% (inactive).

As for `Cc1ccc(C)c(N(C(=O)CS(=O)CC(=O)Nc2ccc3c(c2)OCO3)C(C)C(=O)NC2CCCC2)c1` (configuration not stated), the inhibition was -13.4% (inactive). Regarding `CC1(C)CC(=O)C(C=Nc2ccc(O)cc2)=C(O)C1`, the inhibition was 1.61% (inactive).

`CC1(C)CC(=O)C(C=Nc2ccc(N)cc2)=C(O)C1`: the inhibition was 0.045% (inactive).

For the compound `COCCNC(=O)CSc1c2c(nc3ccc(Cl)cc13)CCCC2`, the inhibition was 0.54% (inactive). In the case of `O=C(O)c1c2c(nc3ccc(Cl)cc13)CCC2` it was -3.42% (inactive); in that of `Oc1ccc(-n2cnnn2)cc1`, -8.59% (inactive). The result for `Cc1cc(NCCN2CCOCC2)n2ncc(-c3ccccc3)c2n1` reads 8.29% (inactive); that for `CC(=O)Nc1ccc(Nc2cc(C)nc3c(-c4ccccc4)cnn23)cc1`, 72.8% (inactive). The result for `Cc1cc(N)n2ncc(-c3ccccc3)c2n1` reads 8.61% (inactive).

With `Cc1cc(-c2ccccc2)n2ncc(-c3ccccc3)c2n1`, the inhibition was 7.91% (inactive). As to `Cc1nccn1-c1cc(C(C)(C)C)nc2c(-c3ccccc3)cnn12`, the inhibition is 2.7% (inactive).

`CCc1nccn1-c1cc(C(C)(C)C)nc2c(-c3ccc(Cl)cc3)cnn12`: the inhibition is 3.22% (inactive).

With `O=C(COc1ccccc1)N1c2ccccc2Sc2ccccc21`, the inhibition was -4.38% (inactive). In the case of `O=C(O)c1ccccc1SCC(=O)N1CCOCC1` it was 7.09% (inactive); in that of `CCOc1cccc2sc(Cl)nc12`, -8.06% (inactive). The result for `CSC(=Nc1ccccc1)c1c(O)n(C)c(=O)n(C)c1=O` reads -1.82% (inactive); that for `CN=C(SCc1cc2c(cc1Cl)OCO2)c1c(O)n(C)c(=O)n(C)c1=O`, -0.46% (inactive); that for `C=CCN=C(SCC(=O)c1ccc(Cl)cc1)c1c(O)n(C)c(=O)n(C)c1=O`, 1.31% (inactive). Turning to `CN=C(SCc1ccccc1)c1c(O)n(C)c(=O)n(C)c1=O`, the inhibition is -0.87% (inactive). With `CCNC(=O)CC1S/C(=N/N=C(\C)c2ccccc2)NC1=O` (configuration not stated), the inhibition is 2.78% (inactive). The result for `O=C(CNC(=O)c1cccs1)c1ccc(F)cc1` reads 4.53% (inactive); that for `CCN(CC)S(=O)(=O)c1ccc(C(=O)OCC(=O)Nc2sc3c(c2C#N)CCCCC3)cc1`, 6.83% (inactive); that for `COc1ccc(-c2cc(-c3ccccc3)[n+](C)c(-c3ccccc3)c2)cc1`, 2.49% (inactive). In the case of `COc1ccc(-c2ccc(OC)cc2)cc1` it was -6.18% (inactive). As for `CC(=O)Nc1cccc(C(=O)/C=C/c2ccc[nH]2)c1`, the inhibition was -13.8% (inactive).

On to `CCC(=O)Nc1cccc(C(=O)/C=C/c2cccs2)c1`, for which the inhibition is 31.2% (inactive). The result for `CC(=O)Nc1cccc(C(=O)/C=C/c2ccc(N(C)C)cc2)c1` reads 8.2% (inactive); that for `CC(=O)Nc1cccc(C(=O)/C=C/c2ccc(/C=C/C(=O)c3cccc(NC(C)=O)c3)cc2)c1`, 2.15% (inactive); that for `CCC(=O)Nc1cccc(C(=O)c2ccccc2)c1`, 25.8% (inactive). Regarding `CC(=O)Nc1cccc(C(=O)/C=C/c2ccc(F)cc2)c1`, the inhibition was 16.5% (inactive). The result for `CC(C)CN1C(=O)C(NC(=O)C2CC2)(C(F)(F)F)C2=C1CC(C)(C)CC2=O` (configuration not stated) reads -4.55% (inactive). `COc1ccc(-n2c(SCC(=O)N/N=C/c3ccccc3OCC(=O)O)nc3ccccc3c2=O)cc1`: the inhibition is -3.87% (inactive). In the case of `COc1ccc(-c2cc(C(=O)OCC(=O)N(C)C)c3ccccc3n2)cc1` it was -8.2% (inactive); in that of `N#CCCN/N=C(\Cc1nc2ccccc2[nH]1)c1ccccc1`, -0.45% (inactive). In the case of `COc1cc(C(C)=O)ccc1COc1ccc(C(=O)OCC(=O)NC2CCS(=O)(=O)C2)cc1OC` (configuration not stated) it was 1.52% (inactive).

On to `O=C(O)CCn1cc(/C=C\C(=O)c2ccc(Cl)cc2)c(-c2cccc(Br)c2)n1`, for which the inhibition is -1.2% (inactive). Turning to `CCN(CC)CCCNc1cc(C)nc2cc(-c3cccs3)nn12`, the inhibition was -2.4% (inactive). As for `CC(Oc1ccc(Cl)cc1Cl)c1nc(-c2ccc(NC(=O)c3ccccn3)cc2)no1` (configuration not stated), the inhibition is -3.67% (inactive). The result for `CC(Oc1ccc(Cl)cc1Cl)c1nc(-c2ccc(NC(=O)c3cccnc3)cc2)no1` (configuration not stated) reads 76.2% (inactive); that for `CCCOc1ccc(-c2nc(OC)c3ccccc3n2)cc1`, 77% (inactive); that for `O=C(/C=C/c1ccc(Br)cc1)c1ccc(NC(=O)c2ccco2)cc1`, 10.8% (inactive). Consider `Nc1ccc(/C=C/C(=O)c2ccco2)cc1`, for which the inhibition is 78.3% (inactive). The result for `S=c1[nH]c2cc3ccccc3cc2[nH]1` reads 73.9% (inactive) and 72.9% (inactive); that for `S=c1[nH]c2ccccc2[nH]1`, -2.67% (inactive); that for `O=C(Cc1ccc(S(=O)(=O)N2CCCC2)s1)Nc1nc2c(s1)CCCC2`, 1.89% (inactive).
